High-throughput results deposited in PubChem by several laboratories.
SENP7 block: SENP7 protease inhibitors, primary screen, biochemical, luminescence, uHTS; 1.5% of 330,000 active; Sentrin-specific protease 7 (Homo sapiens), Q9BQF6; recombinant SENP7, Z-RLRGG-aminoluciferin luminescence, 40 min; inhibition, % at 5 µM;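 active = inhibition above about 50% at the single test dose, limit read from the data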;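 note: plate controls were DMSO with enzyme for no effect and no enzyme buffer wells for full effect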
SENP8 block-1: SENP8 protease inhibitors, primary screen, biochemical, luminescence. Sentrin-specific protease 8 (Homo sapiens), Q96LD8. purified SENP8, Z-RLRGG-aminoluciferin cleavage. inhibition, % at 10 µM. 1.2% of 330,000 active. AID 2540, 2010; in the data active = inhibition above about 50%
Target sequence (Q96LD8 whole entry, looked up): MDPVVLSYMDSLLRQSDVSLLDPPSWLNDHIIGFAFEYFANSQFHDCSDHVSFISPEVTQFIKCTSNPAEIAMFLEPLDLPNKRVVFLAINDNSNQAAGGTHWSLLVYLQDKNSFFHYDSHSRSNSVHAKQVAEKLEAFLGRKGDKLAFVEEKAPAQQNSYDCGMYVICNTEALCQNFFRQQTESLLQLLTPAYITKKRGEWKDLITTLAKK
SENP6 block: SENP6 protease inhibitors, primary screen, biochemical, luminescence, uHTS | inhibition, % at 10 µM | Recombinant SENP6 catalytic domain, aminoluciferin luminescence | 1.8% of 330,000 active | AID 2599, 2010 | Sentrin-specific protease 6 (Homo sapiens), Q9GZR1;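 active = inhibition above about 50% at the single tested dose, limit read from the data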;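 note: plate controls were DMSO wells with enzyme for no effect and DMSO wells lacking enzyme for full effect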
SENP8 block-2: human SENP8 protease inhibitors, primary screen, biochemical, fluorescence, Nedd8 protein substrate, uHTS. Sentrin-specific protease 8 (Homo sapiens), Q96LD8. recombinant SENP8. inhibition, % at 20 µM. 0.64% of 360,000 active; in the data active = inhibition mostly above about 40%, no sharp cut-off; inactive = mostly below about 27%
Platelet DG rel: inhibitors of platelet dense granule secretion, primary screen, cell-based, MLPCN, human platelets; 0.22% of 300,000 active; human platelet-rich plasma, SFLLRN dense granule ATP release, luminescence; inhibition, %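 (compounds screened at 7.5 µM in platelet-rich plasma)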;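 active = mean replicate score, as percent of positive control, at or above 50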
SENP8 confirm: SENP8 protease inhibitors, retest, confirmation, biochemical, luminescence, single concentration. shares compounds with SENP7 block. Recombinant SENP8, Z-RLRGG-aminoluciferin luminescence, 60 min. inhibition, % at 12.5 µM. 40% of 6,200 active;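 active = mean inhibition across replicates above about 50%, limit read from the data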
SENP6 conf: SENP6 protease inhibitors, confirmation, biochemical, luminescence, single concentration; AID 488915, 2010; 58% of 6,200 active; recombinant SENP6, Z-RLRGG-aminoluciferin luminescence; shares compounds with SENP7 block; inhibition, % at 12.5 µM
SENP7 confirm: SENP7 protease inhibitors, retest, confirmation, biochemical, luminescence, single concentration; shares compounds with SENP7 block; recombinant SENP7, Z-RLRGG-aminoluciferin luminescence, 40 min; inhibition, % at 12.5 µM; 69% of 6,200 active; AID 488917, 2010
Casp3 SENP sel: caspase-3 protease inhibitors, confirmation, selectivity assay for SENP inhibitor project, biochemical, single concentration; shares compounds with SENP7 block; purified caspase-3, Z-DEVD-aminoluciferin luminescence, 60 min; inhibition, % at 12.5 µM; 60% of 6,200 active;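 active = mean inhibition above about 50%, limit read from the data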;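 note: plate controls were enzyme with DMSO for no effect and wells without caspase-3 for full effect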
Target sequence (P42574 28-227 limits assumed): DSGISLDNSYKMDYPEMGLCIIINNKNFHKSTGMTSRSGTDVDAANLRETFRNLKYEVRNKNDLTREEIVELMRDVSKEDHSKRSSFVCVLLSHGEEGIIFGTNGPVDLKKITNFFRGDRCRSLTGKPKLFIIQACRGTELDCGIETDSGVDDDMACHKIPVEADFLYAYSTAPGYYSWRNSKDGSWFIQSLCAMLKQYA
SENP luc ctr: interferes with luciferase luminescence in SENP counter-screen; shares compounds with SENP7 block; Pre-incubated SENP8/Z-RLRGG-aminoluciferin, luciferase luminescence interference; inhibition, % at 12.5 µM; 39% of 6,200 active;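 active = mean inhibition above about 50% when retested at one dose, limit read from the data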;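 note: plate controls were DMSO wells with completed reaction for no effect and substrate without enzyme for full effect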
* marks the source's active call; other numbers are inactive results; · = not tested or not shown. Most compounds without a hit are left out; they make up all but 2.4% or so of the library.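 Rule for the calls, unless noted: active = mean inhibition above about 50% in the one-dose retest (limit read from the data); inactive = the rest.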

SMILES	SENP7 block	SENP8 block-1	SENP6 block	SENP8 block-2	Platelet DG rel	SENP8 confirm	SENP6 conf	SENP7 confirm	Casp3 SENP sel	SENP luc ctr
N/C(=N\OC(=O)c1ccc(Br)o1)c1ccccn1	88*	64*	50*	15	2	86*	85*	97*	94*	57*
CC(Oc1ccc(Br)cc1)C(=O)N(Cc1ccccc1)c1c(N)n(Cc2ccccc2)c(=O)[nH]c1=O (configuration not stated)	·	·	·	13	·	·	·	·	·	·
Nc1nnc(-c2ccc(Cl)cc2Cl)s1	5	2	13	-170	6	·	·	·	·	·
CCOC(=O)C1CCCN(C(=O)c2cc3cc4ccc(OC)cc4nc3o2)C1 (configuration not stated)	9	-4	3	-311	-4	·	·	·	·	·
O=C(O)c1ccc(N/N=C/c2ccc(F)c(F)c2)cc1	97*	97*	98*	-116	37	99*	100*	102*	97*	98*
COc1cc(OC)nc(-n2ncc(Br)c(Br)c2=O)n1	·	·	·	6	·	·	·	·	·	·
CC(C)CC(=NNC(=O)c1ccncc1)c1cc(Cl)ccc1O	·	·	·	-56	·	·	·	·	·	·
N#C/C(=C(/O)c1cccc(F)c1)c1nc2ccccc2s1	56*	77*	91*	2	5	58*	59*	72*	77*	35
Cc1cccc(NC(=O)c2n[nH]c([N+](=O)[O-])c2Br)c1C	85*	94*	97*	12	-5	94*	97*	102*	96*	95*
O=C(OCCN=C1NS(=O)(=O)c2ccccc21)c1ccccc1F	6	4	-29	13	-7	·	·	·	·	·
COC(=O)c1c(NC(=O)c2cccs2)sc2c1CCC(C)C2 (configuration not stated)	-4	-7	-4	-396	0	·	·	·	·	·
C(=N\N=C\c1cccs1)/c1cccs1	52*	40	57*	21	1	28	61*	87*	62*	38
COc1ccc2nc(Nc3ccc4c(c3)OCO4)sc2c1	58*	-22	9	30	3	3	2	22	29	19
O=C(O)c1cccc(NC(=O)c2ccc(COc3ccc(Cl)cc3)cc2)c1	29	53*	70*	2	-4	44	43	59*	8	15
Cc1ccc(-c2cc3nc(C)cc(NCc4ccco4)n3n2)cc1	92*	74*	81*	-329	20	46	38	61*	63*	38
COC(=O)C(C(C)=O)C1=C/C(=N\S(=O)(=O)c2ccc(C)cc2)c2ccccc2C1=O (configuration not stated)	-3	-3	3	9	-3	·	·	·	·	·
Cc1c(C(=O)Nc2nnc(C(F)(F)F)s2)oc2ccccc12	62*	39	47	-237	1	53*	54*	60*	59*	22
COCCN1CCC(CNCc2cn(-c3cc(C)ccc3C)nc2-c2ccccc2)C1 (configuration not stated)	2	-6	-11	20	-1	·	·	·	·	·
Cc1csc2nc(CSc3ccc(Cl)cc3)cn12	53*	46	80*	11	8	78*	77*	92*	67*	72*
O=c1oc(-c2ccco2)nc2sc3c(c12)CCCC3	-10	42	72*	-173	-4	66*	54*	52*	27	29
Cc1c(N2C(=O)/C(=C/c3ccccc3)SC2=S)c(=O)n(-c2ccccc2)n1C	13	1	-10	24	-2	·	·	·	·	·
